# In PubChem BioAssay (Tox21):
# Results filed as inconclusive are left out. Active and inactive are the calls of the source. Calls follow the shape of the dose curve; as a rule, active = well fitted cell-killing curve with a large enough effect in the repeat runs; inconclusive = weak or mixed curves, or effect the other way; inactive = flat fitted curve, though single readings scatter.
# Assay: qHTS assay to identify small molecule antagonists of the constitutive androstane receptor (CAR) signaling pathway - cell viability counter screen (AID 1224837); also: nearly all actives have a fitted effect of over 45% in size
# Conditions: HepG2-CYP2B6-hCAR viability, CellTiter-Fluor, 23 h, co-treated with 50 nM CITCO; series mostly up to 92.4 µM; activity change, negative = cytotoxicity: at the top concentration
# Text: National Center for Advancing Translational Sciences [NCATS]
# NIH Chemical Genomics Center [NCGC]
# U.S. Environmental Protection Agency [EPA]
# National Institutes of Environmental Health Sciences [NIEHS]
# National Toxicology Program [NTP]
# U.S. Food and Drug Administration [FDA]
# The constitutive androstane receptor (CAR) is a nuclear receptor which regulates multiple drug metabolizing enzymes (DMEs) and transporters. Activating CAR will generally increase the transcription and subsequent translation of CYP2B6 and CYP3A4. These two DMEs represent about 50% of the drug metabolizing potential in the body. When CAR is deactivated, the metabolizing potential in the body will decrease, subsequently increasing the toxicity in the body or lowering the therapeutic potential of a pro-drug. Recently, there have also been studies performed indicating CARs role in energy metabolism and cancer therapy. Therefore, inhibiting CARs activity could have a potential effect on diabetes and cancer. Identifying environmental toxins and compounds which modulate CAR, through the use of the Tox21 10K compound collection, will be an important step in determining the toxicity and potential therapeutic effects these factors will have on the human body. To differentiate true CAR antagonists from cytotoxic substances, the assay is multiplexed with a cell viability assay.
# Tox21 Assay Protocol Summary:
# A double-stable (hCAR and CYP2B6-2.2kb) transfected cell line, derived from human hepatoma (HepG2) cells, was utilized for the duration of the quantitative high-throughput screens. The HepG2-CYP2B6-hCAR cells were dispensed at 2500 cells/4 uL/well in 1536-well white solid bottom plates using a Multidrop Combi. After the assay plates were incubated at 37 C/5% CO2 for 4 hrs, 23 nL of compounds at 15 concentrations (from 5-48 columns) or positive control (from 1 to 4 columns) were transferred to the assay plates using a Pintool station. One uL of CITCO (final concentration = 50 nM) was added, using a Flying Reagent Dispenser, inside each well. After a 23 hr incubation period at 37 C/5% CO2, 1 uL of CellTiter-Fluor reagent was added into each well of the assay plates using a Flying Reagent Dispenser. The fluorescence intensity in the plates was then measured using a ViewLux plate reader.
# % is scaled to controls: 0 for no effect and ±100 for the full control effect; potency is read from the fitted curve at half-maximal effect.
Compound,"activity change, negative = cytotoxicity",Potency
COc1ccc(OC)c(CC(C)N)c1 (stereo not given),-0.474% (inactive),
Oc1c(Cl)c(Cl)cc(Cl)c1Cl,-16.9% (inactive),
O=c1[nH]c2ccccc2n1C1CCN(CCCC(c2ccc(F)cc2)c2ccc(F)cc2)CC1,,54.5 µM (active)
O=[N+]([O-])c1cc([N+](=O)[O-])c2ccccc2c1,-16.8% (inactive),
[Cl][Sn]([c]1ccccc1)([c]1ccccc1)[c]1ccccc1,,2.06 µM (active)
c1ccc2cc3c(cc2c1)-c1cccc2cccc-3c12,7.86% (inactive),
CS(=O)(=O)c1ccc(C(=O)C2C(=O)CCCC2=O)c([N+](=O)[O-])c1,-1.01% (inactive),
c1ccc2c(c1)OCC(C1=NCCN1)O2 (stereo not given),,29.8 µM (active)
COc1ccc([N+](=O)[O-])cc1O,-6.33% [at 42.5 µM] (inactive),
N#CCCC(Br)(C#N)CBr (stereo not given),,61.1 µM (active)
COC(=O)N(C(=O)N1COC2(C(=O)OC)Cc3cc(Cl)ccc3C2=N1)c1ccc(OC(F)(F)F)cc1 (stereo not given),-1.19% [at 42.5 µM] (inactive),
CN(CCCC(O)c1cccnc1)N=O (stereo not given),4.13% (inactive),
CC1(C)CC/C(=C/c2ccc(Cl)cc2)C1(O)Cn1cncn1 (stereo not given),,68.2 µM (active)
CCCCN(CCCC)C(=S)[S-].CCCCN(CCCC)C(=S)[S-].[Zn+2],,21.7 µM (active)
[Cl][Sb]([Cl])[Cl],2.65% (inactive),
Nc1ccc(Sc2ccc(N)cc2)cc1,-12.2% (inactive),
CC(C)CCCCCCCOP(=O)(Oc1ccccc1)Oc1ccccc1,2.82% (inactive),
ClC1=C(Cl)[C@]2(Cl)[C@H]3[C@H]([C@H]4C=C[C@H]3C4)[C@@]1(Cl)C2(Cl)Cl,-15.7% (inactive),
N#CC(Cl)Cl,3.63% (inactive),
O=[N+]([O-])c1ccc(Oc2ccc(C(F)(F)F)cc2[N+](=O)[O-])cc1,-10.7% (inactive),

Compound,"activity change, negative = cytotoxicity",Potency
CC(C)OS(C)(=O)=O,8.71% (inactive),
CCc1nn(C)c(C(=O)NCc2ccc(C(C)(C)C)cc2)c1Cl,-34.4% (inactive),
O=[N+]([O-])c1cc(Cl)ccc1Cl,-2.96% (inactive),
CCc1ccccc1C,0.198% (inactive),
N#Cc1c(-c2ccc(Cl)cc2)[nH]c(C(F)(F)F)c1Br,,1.22 µM (active)
N#CCCO,-3.32% (inactive),
O=C(Cl)c1ccc(Cl)cc1,14.7% (inactive),
CCCCCCCCCCCCBr,6.15% (inactive),
Clc1ccc(C(c2ccc(Cl)cc2)C(Cl)(Cl)Cl)cc1,,inactive
CCC(C)c1cc([N+](=O)[O-])cc([N+](=O)[O-])c1OC(=O)C=C(C)C (stereo not given),,61.1 µM (active)
CCN(CC)c1c([N+](=O)[O-])cc(C(F)(F)F)c(N)c1[N+](=O)[O-],-11.1% (inactive),
Oc1ccc(C(c2ccc(O)cc2)(C(F)(F)F)C(F)(F)F)cc1,-2.08% (inactive),
CC(=O)/C=C/c1ccc2c(c1)OCO2,-22.1% (inactive),
CCOP(=S)(OCC)SCS(=O)(=O)C(C)(C)C,-1.97% (inactive),
Oc1ccc(C2(c3ccc(O)cc3)c3ccccc3-c3ccccc32)cc1,,61.1 µM (active)
N#CCc1ccc(Cl)cc1,0.316% (inactive),
O=C(NC(=O)c1c(F)cccc1F)Nc1cc(Cl)c(OC(F)(F)C(F)F)c(Cl)c1,-2.84% (inactive),
CCOC(=O)OC1=C(c2cc(C)ccc2C)C(=O)NC12CCC(OC)CC2 (stereo not given),-7.14% (inactive),
CC(=O)O[C@H]1CC[C@@]2(C)C(=CC[C@@H]3[C@@H]2CC[C@]2(C)C(=O)CC[C@@H]32)C1,2.63% (inactive),
Cc1cc(C(F)(C(F)(F)F)C(F)(F)F)ccc1NC(=O)c1cccc(I)c1C(=O)NC(C)(C)CS(C)(=O)=O,2.55% [at 42.5 µM] (inactive),
